# Tb PYK inh – T. brucei pyruvate kinase inhibition; Potency, µM (top dose mostly 76.8 µM), inactives show at the top dose activity, negative = inhibition, hits mostly inhibitors; 410,000 compounds, 0.12% hits; Q57TT1; TbPYK enzyme, Kinase-Glo Plus ATP luminescence, 45 min; also: potency is read from the fitted curve at half-maximal effect; % is scaled to controls: 0 for no effect and ±100 for the full control effect; nearly all actives have a fitted effect of over 50% in size
#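 Luminescence from Kinase-Glo Plus, added after a 45-minute room-temperature reaction, served as the end-point read-out. The enzyme and substrate were preincubated with compound before ADP (130 uM final) initiated turnover. Concentration-effect curves came from normalized qHTS data.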
# LmPK inhibitor – blocks Leishmania mexicana pyruvate kinase activity. Q27686. AID 1721. Potency, µM (top dose mostly 57.5 µM), for the others: top-dose activity change, negative = inhibition, actives largely listed as inhibitors. purified LmPK, Kinase-Glo ATP luminescence, 1 h. 290,000 compounds, 0.37% hits; also: potency is read from the fitted curve at half-maximal effect; % is scaled to controls: 0 for no effect and ±100 for the full control effect
# Target sequence (Q27686 whole entry, looked up): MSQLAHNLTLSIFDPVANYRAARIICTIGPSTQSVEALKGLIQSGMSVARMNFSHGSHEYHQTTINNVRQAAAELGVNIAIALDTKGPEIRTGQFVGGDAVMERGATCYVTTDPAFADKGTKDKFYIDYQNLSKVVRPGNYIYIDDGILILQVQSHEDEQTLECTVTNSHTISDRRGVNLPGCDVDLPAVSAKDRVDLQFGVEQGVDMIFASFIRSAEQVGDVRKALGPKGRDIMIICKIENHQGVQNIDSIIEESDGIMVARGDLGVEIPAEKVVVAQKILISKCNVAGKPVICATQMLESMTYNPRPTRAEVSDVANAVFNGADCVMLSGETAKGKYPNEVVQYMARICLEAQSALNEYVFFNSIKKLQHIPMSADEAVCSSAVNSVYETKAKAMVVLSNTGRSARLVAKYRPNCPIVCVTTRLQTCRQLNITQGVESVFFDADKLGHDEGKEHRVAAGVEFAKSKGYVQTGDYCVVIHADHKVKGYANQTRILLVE
#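 Purified LmPK (0.1 nM) with 0.5 mM PEP and 0.1 mM ADP in imidazole buffer pH 7.2 with MgCl2/KCl, 1 h at room temperature. ATP formed was read by luciferase luminescence and normalized to no-enzyme and uninhibited controls.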
# FBPA Giardia inh – inhibitors of Giardia lamblia fructose-1,6-bisphosphate aldolase; AID 2451; A8B2U2; 290,000 compounds, 0.71% hits; Potency, µM (doses to about 59.6 µM), for inactives: at the top dose activity, negative = inhibition, most hits filed as inhibitors; purified Giardia FBPA; also: potency is read from the fitted curve at half-maximal effect; % is scaled to controls: 0 for no effect and ±100 for the full control effect; nearly all actives have a fitted effect of over 55% in size
#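 40 nM FBPA preincubated 10 min at RT with compound (up to 57.5 uM final), then substrate plus GAPDH/TPI/NAD/arsenate coupling and diaphorase/resazurin added. Fluorescence read after 20 min at RT, 525/598 nm.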
# Cycloheximide cs – counter-screen hit for Shiga toxin inhibitors, cycloheximide; cell reporter, cycloheximide protein synthesis inhibition counterscreen; max response, %; 300,000 compounds, 12% hits; AID 2314; in the data active = max response mostly above about 13%, no sharp cut-off; inactive = mostly below about 14%; also: read at 38.3 µM for the half of the compounds with a filed dose; 0% is about no effect
# Shiga inhibitor – blocks Shiga toxin action in Vero cells. Vero cells, Shiga toxin protein synthesis inhibition reporter. inhibition, % at 38.7 µM. 290,000 compounds, 9.2% hits; in the data active = inhibition mostly above about 28%, no sharp cut-off; inactive = mostly below about 43%; also: 0% is about no effect
# RE007 growth inh – less growth of the S. pombe RE007 Vpr strain; S. pombe RE007 Vpr strain, BacTiter-Glo ATP luminescence, 24 h; Potency, µM (doses to about 92.2 µM), for inactives: at the top dose activity change, negative = less growth, most hits filed as inhibitors; 360,000 compounds, 0.21% hits; AID 651644; active = well fitted falling curve with a large enough effect; inconclusive = small, poorly fitted or top-dose-only effect; inactive = no such curve, though single readings can be large or run the other way; also: potency is read from the fitted curve at half-maximal effect; % is scaled to controls: 0 for no effect and ±100 for the full control effect; nearly all actives have a fitted effect of over 50% in size
#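 Fission yeast RE007 carrying one integrated HIV-1 vpr copy, seeded at OD 0.01 in PMG+AL medium with 23 nL pinned compound. Grown 24 h at 30 degrees; viability read by BacTiter-Glo luminescence after 5 min.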
# Active calls of the source: *; i = inactive; ? = inconclusive; . = no result shown; [ ] = dose if it differs, or a comment. Many of the other results were omitted from the sample, so hits are more common in it than they were. Unless noted, calls follow the shape of the dose curve; as a rule, active = well fitted curve in the direction sought with a large enough effect; inconclusive = small, poorly fitted or top-dose-only effect, or another doubt; inactive = no such curve, though single readings can be large; an effect the other way counts as inactive or inconclusive.
SMILES,Tb PYK inh,LmPK inhibitor,FBPA Giardia inh,Cycloheximide cs,Shiga inhibitor,RE007 growth inh
COc1ccc(C2=C(C)C(=NCCCN3CCN(c4cc(C)ccc4C)CC3)NS2(=O)=O)cc1,-5.5%,.,.,.,.,.
Clc1ccc2nc(NCc3ccccc3)c3nncn3c2c1,-5.7%,.,.,.,.,.
COc1cc(OC)cc(C(=O)Nc2nc3ccc(S(C)(=O)=O)cc3s2)c1,-3.7%,3.9%,0.2%,16.6,52.2*,0.6%
O=C(c1ccc2c(c1)OCO2)N1CCN(c2ccc(F)cc2)CC1,7.1%,1.0%,5.9%,18.5*,32.7,3.8%
O=C(NCc1cccc(Cl)c1)c1cccn1-c1nnc(N2CCCC2)s1,2.6%[15.4 µM],.,.,.,.,.
Cc1cc(C)cc(NC(=O)NCc2noc3ccccc23)c1,-3.9%,.,.,.,.,.
Cc1cc(NC(=O)CSc2ccccn2)cc(NC(=O)CSc2ccccn2)c1,-10.8%,-4.2%,6.9%,-1.6,-7.3,-16.9%
C/C(=N\Nc1c(Cl)c(Cl)nc(C(=O)O)c1Cl)c1ccc(O)cc1,0.0%,-3.0%,-18.6%,-0.6,-5.0,-0.2%
CC(C)=NNc1nc(-c2ccc(N3C(=O)CCC3=O)cc2)cs1,-4.2%,3.5%,?,20.0*,14.1,-13.1%
CCCCCCOC(=O)Cc1c(C)nc(-c2ccccc2)[nH]c1=O,-1.5%,-2.9%,7.7%,-4.9,-7.2,-6.6%
COc1ccc(C(=O)COC(=O)c2ccn(C)n2)cc1,9.8%,-15.5%,.,42.4*,104.3*,-16.2%
C=CC[n+]1c(C)csc1Nc1ccc(C)cc1,0.5%,1.1%,-13.4%,24.2*,36.8,-8.3%
COc1cc(/C=N\NC(C)=O)ccc1OC/C=C/c1ccccc1,-0.9%,0.9%,16.7%,-1.2,-4.6,5.5%
COc1ccccc1C(=O)Oc1ccc(C(C)(C)C)cc1,8.9%,-2.6%,-3.8%,29.4*,73.4,-12.9%
COc1ccc(-c2cc(=Nc3ccc(C(=O)O)cc3)c3cc(C)ccc3o2)cc1,-2.6%,1.1%[11.5 µM],-1.5%,62.9*,160.6*,17.0%
Cc1ccccc1NC(=O)c1nc2nccc(C)n2n1,.,?,-3.1%,37.6*,71.7*,.
O=C(NCc1ccccn1)/C(=N/O)c1ccccc1,?,0.1%,4.6%,36.5*,30.7*,-1.9%
Cc1n[nH]c(=S)n1/N=C/c1ccc(-c2ccccc2[N+](=O)[O-])o1,7.94µM*,-10.9%,-11.3%,12.8*,32.5,10.7%
CC1=C(C(=O)Nc2ccc(C)cc2C)C(c2ccc(O)cc2)n2nc(SCC(=O)c3ccc(C)cc3)nc2N1 (stereo unspecified),-1.6%,.,.,.,.,.
C/C(CC(=O)Nc1ccc([N+](=O)[O-])cc1)=N\NC(=O)c1ccccc1O,2.4%,2.6%,-12.1%,24.1*,.,-10.6%
COc1ccc(OC)c(S(=O)(=O)NCCc2sc(-c3ccc(C)cc3)nc2C)c1,-13.2%,.,.,.,.,.
CCOC(=O)CSc1ccc(-c2nc3ccccc3[nH]2)cn1,-2.9%,?,0.1%,19.2,33.8,-22.6%
CCOc1ccc(NC(=O)NCc2ccccn2)cc1,0.7%,4.7%,-4.5%,13.4,38.7,14.3%
COc1cc2nc(Nc3cccc(C)c3)nc(N)c2cc1OC,-5.3%,.,.,.,.,.
O=S(=O)(O)c1ccc(N=Nc2ccccc2)cc1,-3.1%,-15.4%,?,0.4,3.1,-11.6%
SMILES,Tb PYK inh,LmPK inhibitor,FBPA Giardia inh,Cycloheximide cs,Shiga inhibitor,RE007 growth inh
Cc1ccc(/C=C/C(=O)NCCCc2ccccc2)cc1,-8.1%,2.2%,-2.6%,19.5*,13.7,-0.9%
O=[N+]([O-])c1ccc(N/N=C/c2cccnc2)cc1,-1.7%,-3.9%,-10.5%,32.6*,41.3*,14.6%
CCC(=O)c1ccc(OCC(=O)Nc2nc(-c3cccnc3)cs2)cc1,-20.1%,.,.,.,.,-3.9%
CC1(C)CC(=O)c2cc(OCC(=O)NCCN3CCCc4ccccc43)ccc2O1,0.1%,4.5%,?,-3.1,-12.7,-14.6%
Cc1cc(NC(=O)CSc2n[nH]c(-c3ccccc3Br)n2)no1,9.6%,.,.,.,.,9.9%
CCCCc1cc2c(=O)c(C(=O)OC)c[nH]c2cc1OCc1ccccc1,6.2%,.,.,.,.,.
Cc1cc2c(=O)n(Cc3ccco3)c(SCC(=O)c3ccc(Cl)s3)nc2s1,-13.9%,1.5%,-4.5%,16.3*,29.2,2.4%
O=C(Cn1c(=O)ccc2cc(S(=O)(=O)N3CCCC3)ccc21)NCc1ccc(F)cc1,2.0%,.,.,.,.,.
COC(=O)c1ccccc1NC(=O)NCc1ccc2c(c1)CCN2C(=O)c1ccccc1,-1.1%,.,.,.,.,.
O=C(O)Cn1cc(/C=c2/sc3nc4ccccc4n3c2=O)c2ccccc21,-8.8%,13.1%,-11.4%,36.9*,115.5*,9.1%
CCn1nc(C)cc1-c1nnc(Sc2ncc([N+](=O)[O-])s2)n1C,-21.7%,0.7%,-25.1%,-3.5,-8.3,35.5µM*
O=C(Nc1nc(-c2ccccc2)cs1)C1CCCO1 (stereo unspecified),-20.8%,1.8%,-3.7%,38.1*,110.9*,?
C(=Cc1cnc2ccccc2n1)c1ccc2c(c1)OCO2,?,.,.,.,.,-1.7%
CCCCNC(=O)C(CC)Sc1nc2ccccc2c(=O)n1CCc1ccc(OC)c(OC)c1 (stereo unspecified),0.3%,.,.,.,.,.
COc1ccc(-c2cn3cc(Cl)ccc3n2)cc1OC,-3.6%,3.1%,?,21.4*,92.0*,-18.7%
CCc1ccc2oc(-c3ccc(OC)cc3)cc(=Nc3cccc(C(=O)O)c3)c2c1,-11.9%,-3.4%,2.3%,58.3*,136.9*,-21.6%
CCCn1c2ccccc2c2cnn(CC(=O)NCC3CCN(Cc4ccc(F)cc4)CC3)c(=O)c21,2.1%,.,.,.,.,.
CCCCn1c(O)c(/C(C)=N/NC(=O)Nc2ccccc2)c(=O)[nH]c1=O,5.2%,5.0%,1.3%,30.5*,38.8*,8.5%
Cc1cc2ncc(-c3ccc(Cl)cc3)c(N)n2n1,6.5%,2.1%,-3.7%,43.5*,63.6*,-7.9%
c1ccc2sc(NN=C3CCCCCC3)nc2c1,-3.3%,-15.8%,-7.4%,32.6*,68.5,?
CC(C)CCOc1ccc(N)cc1,.,.,-27.0%,12.3*,23.8*,.
COC(=O)C/C=C\[C@H](C)[C@@H](OCc1ccccc1Br)C(C)C,.,.,1.3%[12.9 µM],.,.,.
C[C@H](C(=O)O)c1ccc2cc(O)ccc2c1,.,.,5.8%,-3.1,20.2,.
Cc1cccc(NC(=S)N(CCN2CCOCC2)Cc2ccccc2F)c1,0.0%,-4.2%,1.2%,15.0,-10.5,13.6%
CCc1cc2c(cc3c(=O)n(CC(=O)N4CCN(c5cccc(C)c5C)CC4)nc(CC)n32)s1,-8.4%,.,.,.,.,.
